In PubChem BioAssay (NCI):
This is part of a sample that, as a whole, favours compounds with a hit. Of some 83,000 tested, about 20% had one in any assay.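 Testing used 96-well plates and a 48-hour single-concentration exposure. Example: -40 means 40% of the starting cells died.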 The source made the active and inactive calls. The calls were made as follows: active = growth percent below 10; inactive = the rest.

Tests used:
Assay in all cases: NCI-60 one-dose screen, 48 h (100 = growth as untreated, 0 = no growth, -100 = all killed)
Conditions in all cases: 10 µM unless noted
SR leukemia = tested on: SR leukemia
RPMI-8226 leukemia = tested on: RPMI-8226 leukemia
OVCAR-8 ovarian = tested on: OVCAR-8 ovarian
OVCAR-5 ovarian = tested on: OVCAR-5 ovarian
OVCAR-4 ovarian = tested on: OVCAR-4 ovarian
SK-OV-3 ovarian = tested on: SK-OV-3 ovarian
IGROV1 ovarian = tested on: IGROV1 ovarian
OVCAR-3 ovarian = tested on: OVCAR-3 ovarian
NCI/ADR-RES ovarian = tested on: NCI/ADR-RES ovarian
T-47D breast = tested on: T-47D breast
BT-549 breast = tested on: BT-549 breast
MDA-MB-435 melanoma = tested on: MDA-MB-435 melanoma
MCF7 breast = tested on: MCF7 breast
HCT-116 colon = tested on: HCT-116 colon
HCC-2998 colon = tested on: HCC-2998 colon
KM12 colon = tested on: KM12 colon
SW-620 colon = tested on: SW-620 colon

Measured: growth

COc1cc(NC(=O)CSc2nc3ccc(C)cc3c(=O)n2-c2ccccc2)cc(OC)c1OC
inactive: SR leukemia 42.3% | RPMI-8226 leukemia 76.3% | OVCAR-8 ovarian 87.4% | OVCAR-5 ovarian 99.5% | OVCAR-4 ovarian 68.9% | SK-OV-3 ovarian 107% | IGROV1 ovarian 89.6% | OVCAR-3 ovarian 84.4% | NCI/ADR-RES ovarian 75.5% | T-47D breast 81.7% | BT-549 breast 79.8% | MDA-MB-435 melanoma 47.5% | MCF7 breast 91.1% | HCT-116 colon 87% | HCC-2998 colon 97.5% | KM12 colon 75.1%

CN(C)c1ncc(-c2ccc(C(F)(F)F)cc2)c(NC2CCCCCC2)n1
active: RPMI-8226 leukemia 1.63%
inactive: SR leukemia 77.5% | OVCAR-8 ovarian 49.8% | OVCAR-5 ovarian 87.3% | OVCAR-4 ovarian 45.4% | SK-OV-3 ovarian 83.1% | IGROV1 ovarian 78.6% | OVCAR-3 ovarian 26.5% | NCI/ADR-RES ovarian 82.1% | T-47D breast 35.1% | BT-549 breast 90.3% | MDA-MB-435 melanoma 65.4% | SW-620 colon 58.1% | MCF7 breast 41.2% | HCT-116 colon 44.1% | HCC-2998 colon 72.2% | KM12 colon 54.4%

O=C(/C=C/CN1CCCCC1)Nc1cc2c(Nc3ccc(F)c(Cl)c3F)ncnc2cc1OCCOC(F)F
active: SK-OV-3 ovarian -6.19% | IGROV1 ovarian -9.94% | OVCAR-3 ovarian 0.43% | NCI/ADR-RES ovarian 9.16% | T-47D breast -1.83% | MDA-MB-435 melanoma 8.14% | HCT-116 colon 6.6%
inactive: SR leukemia 11.5% | RPMI-8226 leukemia 12.7% | OVCAR-8 ovarian 19.5% | OVCAR-5 ovarian 34.8% | OVCAR-4 ovarian 12.9% | BT-549 breast 18.3% | SW-620 colon 10.3% | MCF7 breast 17.6% | HCC-2998 colon 40.6% | KM12 colon 36.5%

COc1cc(NCCCN=C(N)NC(N)=NC(C)C)c2ncccc2c1
inactive: SR leukemia 75.2% | RPMI-8226 leukemia 52.5% | OVCAR-8 ovarian 88.5% | OVCAR-5 ovarian 57.6% | OVCAR-4 ovarian 11.3% | SK-OV-3 ovarian 93.7% | NCI/ADR-RES ovarian 98.8% | BT-549 breast 65.1% | MDA-MB-435 melanoma 96.9% | SW-620 colon 86.6% | HCT-116 colon 17.3% | HCC-2998 colon 55.8% | KM12 colon 30.6%
active: IGROV1 ovarian -12.8% | OVCAR-3 ovarian 8.99% | T-47D breast -2.75% | MCF7 breast -52.9%

CCC(C)NCC(=O)O (centres undefined)
inactive: SR leukemia 93.5% | RPMI-8226 leukemia 90.1% | OVCAR-8 ovarian 110% | OVCAR-5 ovarian 96% | OVCAR-4 ovarian 105% | SK-OV-3 ovarian 106% | IGROV1 ovarian 110% | OVCAR-3 ovarian 111% | NCI/ADR-RES ovarian 110% | T-47D breast 86.3% | BT-549 breast 110% | MDA-MB-435 melanoma 101% | MCF7 breast 103% | HCT-116 colon 99.9% | KM12 colon 105%

O=C(O)c1cccc([N+](=O)[O-])c1/C=C/c1ccccc1
inactive: SR leukemia 85.2% | RPMI-8226 leukemia 105% | OVCAR-8 ovarian 115% | OVCAR-5 ovarian 108% | OVCAR-4 ovarian 83.2% | SK-OV-3 ovarian 94.6% | IGROV1 ovarian 94.8% | OVCAR-3 ovarian 103% | NCI/ADR-RES ovarian 103% | T-47D breast 95.2% | BT-549 breast 106% | MDA-MB-435 melanoma 105% | SW-620 colon 96.7% | MCF7 breast 95.5% | HCT-116 colon 94.3% | HCC-2998 colon 103% | KM12 colon 99.8%

O=C(Nc1ccc(F)cc1)c1cc([N+](=O)[O-])ccc1O
inactive: SR leukemia 83.7% | RPMI-8226 leukemia 32.4% | OVCAR-8 ovarian 76.2% | OVCAR-5 ovarian 86.1% | OVCAR-4 ovarian 70.5% | SK-OV-3 ovarian 84% | IGROV1 ovarian 66.3% | OVCAR-3 ovarian 56.1% | NCI/ADR-RES ovarian 72.9% | T-47D breast 56% | BT-549 breast 81.5% | MDA-MB-435 melanoma 72.2% | SW-620 colon 76.5% | MCF7 breast 61.5% | HCT-116 colon 66.8% | HCC-2998 colon 63.9% | KM12 colon 51.6%

CNC(C)=O
inactive: SR leukemia 88.2% | RPMI-8226 leukemia 103% | OVCAR-8 ovarian 102% | OVCAR-5 ovarian 95.8% | OVCAR-4 ovarian 104% | SK-OV-3 ovarian 102% | IGROV1 ovarian 105% | OVCAR-3 ovarian 75.8% | NCI/ADR-RES ovarian 102% | BT-549 breast 76.3% | MDA-MB-435 melanoma 105% | SW-620 colon 105% | MCF7 breast 90.5% | HCT-116 colon 105% | HCC-2998 colon 101% | KM12 colon 106%

Cc1ccc2c(c1)C(=O)C(c1c(-c3[nH]c(=O)c4ccc(C)cc4c3O)c(O)c3ccccc3c1O)=NC2=O
inactive: SR leukemia 23.1% | RPMI-8226 leukemia 32.8% | OVCAR-8 ovarian 14.4% | OVCAR-5 ovarian 66.4% | OVCAR-4 ovarian 25.2% | SK-OV-3 ovarian 44% | NCI/ADR-RES ovarian 14.9% | T-47D breast 11.9% | BT-549 breast 32.7% | MDA-MB-435 melanoma 30.7% | MCF7 breast 12.3% | HCT-116 colon 12.9% | HCC-2998 colon 62% | KM12 colon 18.5%
active: IGROV1 ovarian 6.46% | OVCAR-3 ovarian -38.7% | SW-620 colon 7.11%
